Data from the supplement of paper PMC7411640.
Where a name gives a salt, the structure may show the parent alone.

Test system: MDA-MB-468
Experiment: phospho-S6 immunofluorescence (DAPI-normalised), per-plate z-score; higher = higher phospho-S6 signal (less pathway suppression)
Conditions: 24 h
Protocol: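 GPCR-targeted compound library (MedChemExpress HY-L006) tested on MDA-MB-468 PTEN-null TNBC cells in 384-well plates at 0.1, 1 or 10 uM, combined with vehicle, GDC0941 450 nM or lapatinib 1 uM, for 24 h. Phospho-S6 (S240/244) immunofluorescence normalised to DAPI and expressed as a per-plate z-score; values are the mean of biological triplicates.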

Structure (SMILES) | phospho-S6 immunofluorescence (z-score) (co-treatment: GDC0941 450 nM) | phospho-S6 immunofluorescence (z-score) (co-treatment: lapatinib 1 uM) | phospho-S6 immunofluorescence (z-score) (co-treatment: vehicle)
CC(C)Cc1ccc([C@@H](C)C(=O)NS(C)(=O)=O)cc1 [Reparixin] (compound 10 µM) | 0.03 | 0.34 | -1.14
N=C(N)NCCCCN [Agmatine (sulfate)] (compound 10 µM) | 0.88 | -0.16 | 0.73
COc1ccc(/C=C/C(=O)Nc2ccccc2C(=O)O)cc1OC [Tranilast] (compound 10 µM) | 1.77 | -0.19 | 0.33
CN/C(=N\CCSCc1nc[nH]c1C)NC#N [Cimetidine] (compound 10 µM) | 0.86 | 0.64 | -0.63
O=C1CCC(c2ccccc2)(C2CCN(Cc3ccccc3)CC2)C(=O)N1 (centres undefined) [Benzetimide (hydrochloride)] (compound 10 µM) | 0.5 | -0.15 | 0.11
CC#C[C@]1(O)CC[C@H]2[C@@H]3CCC4=CC(=O)CCC4=C3[C@@H](c3ccc(N(C)C)cc3)C[C@@]21C [Mifepristone] (compound 10 µM) | -2.47 | 1.14 | -0.01
Cc1nc2c([nH]1)-c1ccccc1N(C(=O)c1ccc(NC(=O)c3ccccc3-c3ccccc3)cc1)CC2 [Conivaptan (hydrochloride)] (compound 10 µM) | 0.65 | 0.52 | 0.94
CC(N)(C(=O)O)c1ccc(C(=O)O)cc1 (racemic) (compound 10 µM) | 0.62 | 0 | 0.84
O=C(O)COc1cccc(CN(Cc2ccc(-n3cccn3)cc2)S(=O)(=O)c2cccnc2)c1 [Taprenepag] (compound 10 µM) | -0.91 | 0.34 | -0.73
C[C@H](NC(=O)c1cc(Cl)ccc1Oc1ccc(F)cc1)c1ccc(C(=O)O)cc1 (compound 10 µM) | -0.64 | 0.18 | 0.3
COc1cc(/C=C/C(=O)O)ccc1O [Ferulic acid (sodium)] (compound 10 µM) | 0.56 | 0.36 | 0.33
CC(=O)OCC(=O)[C@@]12N=C(C)O[C@@H]1C[C@H]1[C@@H]3CCC4=CC(=O)C=C[C@]4(C)[C@H]3[C@@H](O)C[C@@]12C [Deflazacort] (compound 10 µM) | -0.99 | -0.57 | -0.08
CN1CCN(CC(=O)N2c3ccccc3C(=O)Nc3cccnc32)CC1 [Pirenzepine (dihydrochloride)] (compound 10 µM) | 1.51 | 1.09 | 0.23
